{"source": "the OligoGym collection", "data": [{"molecular_target": "AP4E1", "assay": "pooled miR-30 sensor sort-seq; sequence = guide strand", "conditions": "shRNA", "values": [{"sequence": "TACATTAATTCACTTGTCCTTT", "sensor-assay potency score (higher = more potent)": -0.311}, {"sequence": "TAAAGAAGCATCTACCACCAAG", "sensor-assay potency score (higher = more potent)": -0.753}, {"sequence": "TTTCAGACTACTCAGTTCCTGC", "sensor-assay potency score (higher = more potent)": -0.633}, {"sequence": "TACAACTGTATTCACAAGGAGA", "sensor-assay potency score (higher = more potent)": -0.841}, {"sequence": "AAGAACTTGAGATTGATCCTTT", "sensor-assay potency score (higher = more potent)": 0.655}, {"sequence": "TTCATTGTCTGAATAAACCATG", "sensor-assay potency score (higher = more potent)": -0.705}, {"sequence": "TATTTGTCTCTTTCAGTCCTGT", "sensor-assay potency score (higher = more potent)": -0.0122}, {"sequence": "TTTTCTTCGTACAATCTCCTTA", "sensor-assay potency score (higher = more potent)": 0.18}, {"sequence": "TTTCTTTATACCTTCCAGCTTC", "sensor-assay potency score (higher = more potent)": -0.271}, {"sequence": "TTCATTATTACAGACTTCCATA", "sensor-assay potency score (higher = more potent)": -0.778}, {"sequence": "TAACTTGAAGAAATCTCTGTGG", "sensor-assay potency score (higher = more potent)": 0.558}, {"sequence": "TAATTTTTCTTCTTCGTGCTTG", "sensor-assay potency score (higher = more potent)": 0.244}]}, {"molecular_target": "AP4S1", "assay": "pooled miR-30 sensor sort-seq; sequence = guide strand", "conditions": "shRNA", "values": [{"sequence": "ATTAACTCCAACCACAATGAAG", "sensor-assay potency score (higher = more potent)": -1.9}, {"sequence": "TTATATTCAATGAAAGAGCATT", "sensor-assay potency score (higher = more potent)": -1.02}, {"sequence": "TTGAATGATGAACTGTCTGGAG", "sensor-assay potency score (higher = more potent)": 0.198}, {"sequence": "TTTGAATGATGAACTGTCTGGA", "sensor-assay potency score (higher = more potent)": 0.922}, {"sequence": "TATATCAGCTTAAAATCCTTAT", "sensor-assay potency score (higher = more potent)": -0.456}, {"sequence": "TTGTTCATTGGATCGAGAGAGA", "sensor-assay potency score (higher = more potent)": -1.06}, {"sequence": "TGAATGATGAACTGTCTGGAGA", "sensor-assay potency score (higher = more potent)": -0.912}, {"sequence": "TTCATAAATAGCCATCTCGTTC", "sensor-assay potency score (higher = more potent)": -1.14}, {"sequence": "TAAATCAAGAAAACATTCCGGA", "sensor-assay potency score (higher = more potent)": 0.763}, {"sequence": "TTAGAAAGTCGAGTCTGCCCTT", "sensor-assay potency score (higher = more potent)": 0.201}, {"sequence": "TAAATAGCCATCTCGTTCTCAG", "sensor-assay potency score (higher = more potent)": -0.314}, {"sequence": "TAGAAAGTCGAGTCTGCCCTTG", "sensor-assay potency score (higher = more potent)": -0.4}]}, {"molecular_target": "APLNR", "assay": "pooled miR-30 sensor sort-seq; sequence = guide strand", "conditions": "shRNA", "values": [{"sequence": "TAGCGGTCGAAGCTGAGGCCGG", "sensor-assay potency score (higher = more potent)": -1.22}, {"sequence": "TAACAGGTCAGCATGATGGTGA", "sensor-assay potency score (higher = more potent)": 0.0238}, {"sequence": "TATCTGCTGACACACAGCCCAC", "sensor-assay potency score (higher = more potent)": -1.74}, {"sequence": "TAGCAATGAAGATATCAGCTGA", "sensor-assay potency score (higher = more potent)": 0.487}, {"sequence": "AAACACGGTCCAGAGCACCAGA", "sensor-assay potency score (higher = more potent)": -0.76}, {"sequence": "TGTACTCACACTCAGACTGGTT", "sensor-assay potency score (higher = more potent)": -1.04}, {"sequence": "TGGAGCACTAATTATCTGCTGA", "sensor-assay potency score (higher = more potent)": -0.596}, {"sequence": "AGTCTGTGTACTCACACTCAGA", "sensor-assay potency score (higher = more potent)": -2.07}, {"sequence": "TATAAGTACAACACACACAGAC", "sensor-assay potency score (higher = more potent)": 0.501}, {"sequence": "TAATTATCTGCTGACACACAGC", "sensor-assay potency score (higher = more potent)": -0.776}, {"sequence": "TACAGCGTCTTCACCAGGTGGT", "sensor-assay potency score (higher = more potent)": 0.0282}, {"sequence": "TTTTACTGCGTCCAGACTCAGG", "sensor-assay potency score (higher = more potent)": -1.25}, {"sequence": "TAGCTGGCTGACTTCTCCCCAC", "sensor-assay potency score (higher = more potent)": -0.754}, {"sequence": "TTCTCGTGCATCTGTTCTCCAC", "sensor-assay potency score (higher = more potent)": -0.937}, {"sequence": "TATCTAGTCAGTGTCATGGTGC", "sensor-assay potency score (higher = more potent)": -0.323}]}]}
